Bioassay records as filed in PubChem BioAssay.
This is a sample that favours compounds with a hit; in the whole collection about 2.2% have one here.
Nrf2 inh = Nrf2 qHTS screen for inhibitors | A549 ARE-Fluc reporter, luciferase luminescence, 18-24 h | Potency, µM (top dose mostly 46 µM), for the others: at the top dose activity change, negative = inhibition, actives largely listed as inhibitors | actives 2.1% (n = 360,000) | AID 504444, 2011; also: % is scaled to controls: 0 for no effect and ±100 for the full control effect; nearly all actives have a fitted effect of over 60% in size
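Cells were seeded and rested 2 h, then exposed to compounds for 18-24 h. CellTiter-Fluor was read first as a viability measure. BugLite was added 15 min before the final luminescent read of ARE-luciferase activity in A549 cells.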
Pin1 inhibitor = qHTS Assay to Find Inhibitors of Pin1. Potency, µM (highest dose often 115 µM), for inactives: at the top dose activity, negative = inhibition, hits mostly inhibitors. Peptidyl-prolyl cis-trans isomerase NIMA-interacting 1 (Homo sapiens), Q13526. AID 504891, 2011. Pin1 FP peptide displacement, HiFluor488, 10 min. actives 0.009% (n = 390,000); active = well fitted inhibition curve with a large enough effect in the polarisation, with a control signal flat, not every such curve was filed as active; inconclusive = small, poorly fitted or top-dose-only effect, or effect the other way, or a change in a side signal; inactive = no such curve, though single readings can be large or run the other way; the % refers to the polarisation; also: % is scaled to controls: 0 for no effect and ±100 for the full control effect
Target sequence (Q13526 whole entry, looked up): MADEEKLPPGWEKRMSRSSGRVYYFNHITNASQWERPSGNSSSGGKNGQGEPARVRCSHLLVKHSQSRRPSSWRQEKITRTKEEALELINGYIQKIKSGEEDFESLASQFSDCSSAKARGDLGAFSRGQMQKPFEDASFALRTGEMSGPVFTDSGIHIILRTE
Nrf2 activator = qHTS of Nrf2 Activators; Potency, µM (doses to about 46.1 µM), inactives show at the top dose activation, hits mostly activators; AREc32 ARE-luciferase reporter (MCF7-derived line), luminescence, 24 h; actives 0.31% (n = 410,000); also: % of control where 0% means no effect; nearly all actives have a fitted effect of over 65% in size
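AREc32_Fluc, 1000 cells/well, OPTI-MEM + 5% FBS, o/n 37 deg C 5% CO2; 23 nL cpd by pin tool, 24 hr; Steady-Glo 30 min RT, luminescence.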
A549 tox-1 = Nrf2 qHTS screen for inhibitors: counterscreen for cytotoxicity. AID 504648, 2011. A549 ARE-Fluc cells, CellTiter-Fluor viability, 18-24 h. Potency, µM (series often up to 46 µM), for inactives: at the highest dose activity change, negative = cytotoxicity, usual class: inhibitors. actives 0.16% (n = 390,000); also: % is scaled to controls: 0 for no effect and ±100 for the full control effect
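Cytotoxicity counterscreen: CellTiter-Fluor fluorescence was measured in A549 ARE_Fluc cells after 18-24 h of compound exposure in a concentration series. The subsequent BugLite luminescent read reports ARE-luciferase activity.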
FLuc counter 3 = Nrf2 qHTS screen for inhibitors: Purified Fluc Biochemical Counterscreen for Hit Validation; shares compounds with Nrf2 inh; purified firefly luciferase, luminescence inhibition; Potency, µM (series often up to 57.5 µM), for inactives: top-dose activity change, negative = inhibition, most hits filed as inhibitors; actives 4% (n = 1,400); AID 720522, 2013; also: % is scaled to controls: 0 for no effect and ±100 for the full control effect; nearly all actives have a fitted effect of over 65% in size
Target sequence (P08659 whole entry, looked up): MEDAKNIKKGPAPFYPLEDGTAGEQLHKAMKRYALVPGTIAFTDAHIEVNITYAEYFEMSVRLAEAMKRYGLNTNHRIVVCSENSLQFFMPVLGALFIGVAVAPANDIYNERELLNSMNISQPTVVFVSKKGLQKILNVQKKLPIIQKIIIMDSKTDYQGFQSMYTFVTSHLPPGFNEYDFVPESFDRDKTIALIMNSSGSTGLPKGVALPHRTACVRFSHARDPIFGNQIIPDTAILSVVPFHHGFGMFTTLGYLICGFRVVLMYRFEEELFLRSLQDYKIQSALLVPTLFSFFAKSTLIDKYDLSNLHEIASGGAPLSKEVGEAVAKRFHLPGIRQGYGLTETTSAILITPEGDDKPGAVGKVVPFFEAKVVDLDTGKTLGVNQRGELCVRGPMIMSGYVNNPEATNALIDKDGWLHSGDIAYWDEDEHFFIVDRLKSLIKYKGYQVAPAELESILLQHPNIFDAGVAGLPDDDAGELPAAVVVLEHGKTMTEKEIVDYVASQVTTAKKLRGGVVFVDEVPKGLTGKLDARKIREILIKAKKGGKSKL
A549 tox-2 = Nrf2 qHTS screen for inhibitors: A549 ARE-Fluc Cytotoxicity Counterscreen for Hit Validation; AID 720523, 2013; A549 ARE-Fluc cells, cytotoxicity counterscreen; actives 2% (n = 1,400); Potency, µM (top dose mostly 46.1 µM), inactives show at the top dose activity change, negative = cytotoxicity, usual class: inhibitors; shares compounds with Nrf2 inh;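 also: cells exposed to compounds for 18 to 24 hours; % is scaled to controls: 0 for no effect and ±100 for the full control effect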
ARE-Fluc inh = Nrf2 qHTS screen for inhibitors: Nrf2 A549 ARE-Fluc Confirmation Assay for Hit Validation; shares compounds with Nrf2 inh; A549 ARE-firefly luciferase reporter, luminescence; Potency, µM (doses to about 46.1 µM), without a hit: top-dose activity change, negative = inhibition, hits mostly inhibitors; actives 74% (n = 1,400); AID 720524, 2013; also: % is scaled to controls: 0 for no effect and ±100 for the full control effect; nearly all actives have a fitted effect of over 65% in size
Starred values were filed as active, the others as inactive; ? = inconclusive; / = no result shown; [ ] = remark or other dose. Unless noted, calls follow the shape of the dose curve; as a rule, active = well fitted curve in the direction sought with a large enough effect; inconclusive = small, poorly fitted or top-dose-only effect, or another doubt; inactive = no such curve, though single readings can be large; an effect the other way counts as inactive or inconclusive. Potency is read from the fitted curve at half-maximal effect.

SMILES	Nrf2 inh	Pin1 inhibitor	Nrf2 activator	A549 tox-1	FLuc counter 3	A549 tox-2	ARE-Fluc inh
CCc1ccc(/C=C2\SC(=S)N(CCC(=O)NCCCN3CCOCC3)C2=O)cc1	?	18%	25%	?	/	/	/
O=C(COc1ccccc1Cl)NCCCNC(=O)c1cccnc1	3.7µM*	3%	-3%	2%	-1%	-21%	9.2µM*
O=C(Nc1ccc2nc(SCC(=O)N3CCCC3)sc2c1)c1ccc(Br)cc1	-8%	-6%	3%	0%	/	/	/
Cc1ccc(Nc2c([N+](=O)[O-])ccc3nonc23)c(C)c1	0%	-3%	2%	-5%	/	/	/
CCOc1ccc2c(c1)C(=NNC(=O)c1ccncc1)c1cc(OCC)ccc1-2	5.8µM*	-3%	3%	-18%	?	?	5.2µM*
O=C(Nc1ccc(OCc2cc(=O)n3c4c(sc3n2)CCCC4)cc1)c1ccc(F)cc1	13%	-4%	0%	0%	/	/	/
Cc1ccc(NC(=O)c2c(NC(=O)c3ccco3)sc3c2CCC(C(C)(C)C)C3)c(C)c1 (stereo not drawn)	10%	6%	0%	3%	/	/	/
COc1cc(C2CC(=O)c3c([nH]c(C(=O)OC4CCCC4)c3C)C2)cc(OC)c1OC (stereo not drawn)	5.8µM*	5%	-2%	?	-15%	?	12µM*
CCCCN(C)CCNC(=O)c1nn(-c2ccc(OC)c(Cl)c2)c(=O)c2c1c1ccccc1n2C	10%	-1%	0%	0%	/	/	/
Cc1cccc(Cn2ncc3c4sc(C)cc4n(C)c3c2=O)c1	-14%	2%	/	-3%	/	/	/
CC/C=C/[C@@H](c1ccccc1)[C@H](C)C(O)CC(=O)SC(C)(C)C (stereo partly drawn)	-14%	5%	/	13%	/	/	/
O=C(NC(=S)Nc1ccc(Cc2ccncc2)cc1)c1ccc(F)cc1	5.8µM*	20%	4%	0%	-17%	7%	?
O=C(CSc1nc2ccccc2s1)Nc1ccc(Cl)c(S(=O)(=O)N2CCOCC2)c1	?	28%	8%	-5%	/	/	/
COC(=O)c1[nH]c2c(c1C)C(=O)CC(c1cc(OC)c(OC)c(OC)c1)C2 (stereo not drawn)	9.2µM*	-13%	3%	0%	4%	-6%	?
O=C(CSc1nnc(Cn2nnc3ccccc32)o1)N(Cc1ccc(Cl)cc1)c1ccccc1	5.8µM*	14%	0%	?	-10%	-27%	9.2µM*
Fc1ccccc1CNc1ncnc2sccc12	4.1µM*	-1%	3%	-22%	1%	-5%	5.2µM*
COc1cc(NC(=O)c2c(F)cccc2F)nc(OC)n1	/	2%	3%	15%	/	/	/
CCCCNC(=S)NCCCN(Cc1ccc(Cl)c(Cl)c1)c1ccc(Br)cn1	?	12%	/	-16%	/	/	/
Cc1cc(C)c2nc(N3CCCC(C(=O)NCc4ccccc4F)C3)sc2c1 (stereo not drawn)	28%	-3%	0%	-8%	/	/	/
COc1cccc(C(=O)NCCSc2c(-c3ccc(F)cc3)[nH]c3ccccc23)c1OC	-1%[9.27 µM]	?	0%	?	/	/	/
Cc1ccc(-c2cc(C(=O)N(Cc3ccccc3)Cc3ccco3)no2)cc1F	8%	1%	7%	0%	/	/	/
O=C(NNc1ccccn1)C(c1ccccc1)c1ccccc1	-8%	-5%	-1%	-8%	/	/	/
Cc1ccc(-c2nnc(SCC(=O)NC3CCCC3)nc2-c2ccc(C)cc2)cc1	1.8µM*	19%	1%	?	-3%	-9%	-14%
Cc1cc(=O)n(Cc2ccccc2)c(O)c1C#N	-9%	13%	0%	4%	/	/	/
CCN(CC)S(=O)(=O)c1ccc(NC(=O)c2ccc3c(=O)n4c(nc3c2)CCCCC4)cc1	9.2µM*	13%	0%	?	-9%	-15%	8.2µM*
SMILES	Nrf2 inh	Pin1 inhibitor	Nrf2 activator	A549 tox-1	FLuc counter 3	A549 tox-2	ARE-Fluc inh
CC(C)(C)c1ccc(C2=NC(C)(C)N(CC(=O)Nc3ccc(F)c(F)c3)C2=O)cc1	-28%	?	6%	-15%	/	/	/
N#CCSc1nnc(-c2sc3ccccc3c2Cl)o1	-18%	4%	?	-1%	/	/	/
Cc1cc(-n2c(C)cc(C(=O)CSc3ncnc4ccccc34)c2C)no1	4.6µM*	27%	6%	?	?	-2%	16µM*
COc1ccc(C)cc1NC(=O)CSc1ccc(-c2sc(C)nc2C)nn1	9.2µM*	16%	0%	-20%	?	-19%	?
Cc1cc(C)c(OC2(c3ccccc3)OC(=O)c3ccccc32)c(C)c1 (stereo not drawn)	9.2µM*	33%	0%	-18%	1%	8%	-3%
COc1ccc2ccc3cccc[n+]3c2c1	4.6µM*	-1%	4%	-12%	-2%	-14%	23µM*
CC(=O)N1CCCC1c1nc2ccccc2n1Cc1ccccc1C (stereo not drawn)	3.3µM*	0%	1%	?	1%	-7%	18%
CNc1cccnc1C=NNC(N)=S	0.58µM*	-9%	0%	?	-23%	-13%	1.5µM*
CCCCN1CC(c2nc3ccccc3n2CCCCOc2c(C)cccc2C)CC1=O (stereo not drawn)	?	-1%	-4%	7%	/	/	/
Cc1nc(SCC(=O)c2cccs2)c2oc3ccccc3c2n1	-13%	23%	13%	-5%	/	/	/
Cc1sc2ncnc(NCCc3ccc(S(N)(=O)=O)cc3)c2c1C	2.3µM*	0%	7%	-20%	0%	-11%	6.5µM*
Nc1c(Cl)ncnc1N/N=C/c1ccccn1	5.2µM*	-19%	12%	?	?	?	2.1µM*
CC(=O)N(C(C)=O)c1ncc2c([nH]c3ccccc32)c1C#N	8.2µM*	-2%	0%	-15%	-18%	-11%	/
CCN(CC)c1ccc(/C=C/c2ccc3ccc(OC)cc3[n+]2CC)cc1	4.6µM*	47%	-3%	?	-23%	?	5.2µM*
C[C@@H]1C[C@H]2[C@@H]3C[C@H](F)C4=CC(=O)C=C[C@]4(C)[C@@]3(F)[C@@H](O)C[C@]2(C)[C@@]1(O)C(=O)CO	?	6%	0%	-6%	/	/	/
